Peg3 prom inh – reduces Peg3 promoter-driven luciferase expression in HeLa. 360,000 tested, 1.7% active. inhibition, % at 20 µM. HeLa PEG-Prom luciferase reporter, luminescence, overnight. AID 588405;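 active means inhibition of at least 50% at 20 µM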
TWEAK Fn14 block – TWEAK-Fn14 signaling inhibition; TWEAK-stimulated Fn14 reporter cells, luciferase luminescence, 8 h; inhibition, % at 10 µM; 360,000 tested, 2% active; in the data active means inhibition above about 50%
TROY NFkB inh – blocks TROY-dependent signaling in reporter cells; Q293 LMP1-TROYcd NF-kB luciferase reporter, 4 h; inhibition, % at 10 µM; 360,000 tested, 0.98% active; AID 1347056;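 active means compounds whose plate-normalised and pattern-corrected inhibition of the luciferase reporter signal at the single screening dose is 50% or more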
HIF-2a inh – blocks HIF-2a reporter activity; 786-0 RCC cells HIF-2a reporter, luciferase luminescence, overnight; 360,000 tested, 0.72% active; inhibition, % at 18.8 µM;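 active means inhibition of the luminescence signal of 40% or more relative to plate controls, in a single-dose primary screen at 18.75 µM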
LMP1 NFkB inh – reduces LMP1-driven NF-kappaB luciferase signal; LMP1-induced NF-kappaB luciferase reporter cells, luminescence; 350,000 tested, 0.69% active; inhibition, % at 12.5 µM; in the data active means inhibition above about 41%;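 further: 0% = neutral control wells and 100% = reference inhibitor control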
TRPM1 prom inh – inhibitors of MITF-driven TRPM1 promoter in melanoma cells; SK-MEL-5 TRPM1 promoter luciferase, 24 h; inhibition, % at 12.5 µM; 330,000 tested, 0.83% active; AID 488899;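 active means mean inhibition across replicates of 60% or more, whatever share of single replicates reaches that level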
* = called active by the depositor; . = no result given. Rows were chosen to be rich in hits. Some 4% of all compounds tested hit in one or more screens of this group.

SMILES	Peg3 prom inh	TWEAK Fn14 block	TROY NFkB inh	HIF-2a inh	LMP1 NFkB inh	TRPM1 prom inh
Cn1c(C(=O)Nc2ccccc2)cc2sccc21	-169	12	-40	-242	-51	-29
CCOC(=O)C1CCN(c2ncnc3c2c(-c2ccccc2)cn3-c2ccccc2)CC1	47	34	24	22	12	1
O=C(c1ccc2ccccc2c1O)N1CCCCC1	-133	-27	-22	-75	-18	.
O=C(CSc1ccc(Cl)cc1)NC1CCCC1	-88	-8	-36	-143	-19	-57
CCc1ccccc1N(CC(=O)NC1CCCCC1)C(=O)CCCC(=O)Nc1ccccn1	-1	80*	14	8	-2	-1
NCc1ccccc1CS(=O)(=O)N1CCOCC1	10	4	-9	1	0	-1
CSc1nc(N)nc2c1ncn2CC(=O)NCc1ccc2c(c1)OCO2	1	-8	-1	-3	26	3
COC(=O)CC1(c2ccccc2)C(=O)c2ccccc2C1=O	7	6	-6	10	3	-3
COc1ccc(/C=N\NC(=O)COc2ccccc2)c(C(=O)O)c1OC	9	1	4	-15	-49	2
COCCNC(=O)Cn1nc(-c2ccccc2F)ccc1=O	10	51*	6	21	-7	-3
Cc1ccc(OCC(=O)NCCNC(=O)c2ccco2)cc1C	-2	52*	-4	0	2	15
CCOC(=O)c1ccc(NC(=O)c2ccccc2[N+](=O)[O-])cc1	-90	-1	-25	-135	-8	-52
Cc1ccc(C(=O)NC(C)c2nnc(SCC(=O)NC3CCCC3)n2C)cc1 (stereo not given)	13	-7	-19	11	2	2
CC1CCN(Cc2c(C(=O)N/N=C/c3ccc(C(C)(C)C)cc3)nnn2-c2nonc2N)CC1	106*	-73	-3	24	-5	23
C[C@H](CO)N1C[C@H](C)[C@@H](CN(C)C(=O)Nc2ccc(C(F)(F)F)cc2)Oc2c(NC(=O)Nc3ccc(C(F)(F)F)cc3)cccc2C1=O	56*	11	14	8	-9	-6
O=C(Oc1c(CN2CCOCC2)cc(Cl)c2cccnc12)c1ccccc1F	22	27	8	3	1	68*
COc1cccc2cc(C(=O)C3=C(O)C(=O)N(CCN(C)C)C3c3ccc(Cl)cc3)oc12 (stereo not given)	13	60*	-1	12	-4	-1
Cc1cc(C(=O)c2ccc(C(C)(C)C)cc2)c(NC(=O)CCl)s1	103*	-8	-8	10	-1	16
CC(C)=CCC[C@H](C)C[C@@H]1CC2=C(C(=O)OC(C)(C)O2)[C@H](c2ccc(Cl)cc2)O1	26	8	10	3	.	.
O=C(Nc1ccc(NC(=O)C2CC2)cn1)c1ccccc1	-95	54*	35	-58	8	2
O=C(O)CSc1nnc(COc2cccc3ccccc23)n1Cc1ccccc1	-3	-17	-1	22	2	3
Cc1ccccc1C1CCCN(C(=O)c2cc(COc3c(F)cccc3F)on2)C1 (stereo not given)	4	85*	1	-16	-6	-1
CCOCCOC(=O)C1=C(C)N(C)C(=O)NC1c1ccccc1Cl (stereo not given)	19	53*	.	5	3	0
O=[N+]([O-])c1ccccc1S(=O)NCc1c(Cl)cccc1Cl (stereo not given)	1	8	55*	-3	.	.
C1C2CC3C1C3C2=NN=C1C2CC3C(C2)C13	-13	4	1	3	.	.
CCCc1ccccc1OCCNS(=O)(=O)c1cc2c(cc1C)OCC(=O)N2	23	0	6	19	4	-1
CN(C(=O)c1ccncc1)C1CCCCC1	7	9	-3	13	-2	1
C=CCOc1ccc(C=Nc2ccc(C)c(Cl)c2)c(O)c1	3	15	6	9	0	-2
CN(C)CCCn1c(SCC(=O)N2c3ccccc3Sc3ccccc32)nc2ccccc2c1=O	107*	-15	-7	7	-7	26
S=C(Nc1ccc(Cl)c(Cl)c1)NC1CCN(Cc2ccccc2)CC1	93*	32	37	21	12	37
